Measured values taken from PubChem BioAssay (Tox21).
Inconclusive results are not listed. The source made the active and inactive calls. Unless noted, calls come from the whole dose curve; as a rule, active = well fitted curve in the direction sought with a large enough effect in the repeat runs; inconclusive = weak or mixed curves; inactive = no such curve, though single readings can be large; an effect the other way counts as inactive or inconclusive. Where a SMILES comes first, the peptide text is derived from it.

Legend:
[1] = target: Peroxisome proliferator-activated receptor delta (Homo sapiens) (UniProt Q03181); assay: qHTS assay to identify small molecule agonists of the peroxisome proliferator-activated receptor delta (PPARd) signaling pathway (AID 743212; calls by dose curve;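 note: HEK293H cells with PPARd UAS beta-lactamase reporter GeneBLAzer system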)
Outline: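 Beta-lactamase reporter readout: a ratiometric FRET signal from the LiveBLAzer substrate after 2 h at room temperature. Compound exposure at 37 °C in PPARδ-bla HEK293H cells driven by an upstream activator sequence.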

[2] = qHTS assay to identify small molecule antagonists of the peroxisome proliferator-activated receptor delta (PPARd) signaling pathway - cell viability counter screen (AID 743213); note: nearly all actives have a fitted effect of over 50% in size
Outline: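 PPARd-bla HEK293H cells (3000/well) got compound plus 300 nM L165041 agonist for 17 h at 37 C. Viability in the same wells came from CellTiter-Glo luminescence after 30 min at room temperature.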

[3] = target: Peroxisome proliferator-activated receptor delta (Homo sapiens) (UniProt Q03181); assay: qHTS assay to identify small molecule antagonists of the peroxisome proliferator-activated receptor delta (PPARd) signaling pathway (AID 743215; active = well fitted inhibition curve with a large enough effect in the signal ratio in the repeat runs, not every such curve was filed as active; the % refers to the signal ratio;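 note: cells stimulated with agonist L165041 at 300 nM final during compound exposure; series mostly up to about 62 µM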)
Outline: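 Plated HEK293H PPARd-bla cells rested 5 h at 37 C and 5% CO2. Compound, then agonist L165041 at 300 nM final, was added; 17 h at 37 C followed. Substrate loading, 2 h room temperature, fluorescence measured.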

[4] = qHTS assay to identify small molecule antagonists of the farnesoid-X-receptor (FXR) signaling pathway - cell viability counter screen (AID 743221; active = well fitted cell-killing curve with a large enough effect in the repeat runs, not every such curve was filed as active; note: nearly all actives have a fitted effect of over 50% in size)
Outline: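 HEK 293T FXR-bla cells, 5 h pre-incubation; compound + CDCA 50 uM final, 16 h, 37 C; beta-lactamase FRET read first, then CellTiter-Glo luminescence, 30 min RT.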

[5] = target: Vitamin D3 receptor (Homo sapiens) (UniProt P11473); assay: qHTS assay to identify small molecule agonists of the vitamin D receptor (VDR) signaling pathway (AID 743222; calls by dose curve)
Outline: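 Fluorescence from cleaved LiveBLAzer B/G FRET substrate served as readout. VDR-bla cells had been treated 16 h at 37C with test compounds in DMSO, following a 4 h settling period, and substrate was loaded for 2 h at RT.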

[6] = qHTS assay to identify small molecule agonists of the vitamin D receptor (VDR) signaling pathway - cell viability counter screen (AID 743224); note: series mostly up to about 63 µM; nearly all actives have a fitted effect of over 50% in size
Outline: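 Compounds were pin-transferred onto VDR-bla cells plated 4 h earlier; following 16 h incubation at 37C, cell viability was quantified by CellTiter-Glo luminescence after 30 min at room temperature.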

[7] = target: Bile acid receptor (Homo sapiens) (UniProt Q96RI1); assay: qHTS assay to identify small molecule antagonists of the farnesoid-X-receptor (FXR) signaling pathway (AID 743217; active = well fitted inhibition curve with a large enough effect in the signal ratio in the repeat runs, not every such curve was filed as active; the % refers to the signal ratio)
Outline: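 Screen of the Tox21 10K library in quantitative HTS format using FXR-UAS-bla HEK 293T reporter cells. Agonist chenodeoxycholic acid, 50 uM final, added with compounds; 16 h incubation at 37 °C; beta-lactamase FRET fluorescence measured.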

[8] = qHTS assay to identify small molecule agonists of the farnesoid-X-receptor (FXR) signaling pathway - cell viability counter screen (AID 743218); note: nearly all actives have a fitted effect of over 45% in size
Outline: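 Viability of FXR-bla HEK 293T cells is measured by ATP-based CellTiter-Glo luminescence following 16 h compound treatment at 37 C and a prior 2 h room-temperature beta-lactamase substrate step.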

[9] = target: Bile acid receptor (Homo sapiens) (UniProt Q96RI1); assay: qHTS assay to identify small molecule agonists of the farnesoid-X-receptor (FXR) signaling pathway (AID 743220; active = well fitted activation curve with a large enough effect in the signal ratio in the repeat runs, not every such curve was filed as active; the % refers to the signal ratio)
Outline: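 FXR-UAS-bla HEK 293T cells carrying a UAS-driven beta-lactamase reporter were plated for 5 h at 37C/5% CO2, then exposed to DMSO-dissolved Tox21 10K compounds for 16 h at 37C. A LiveBLAzer B/G FRET substrate was loaded for 2 h at room temperature before fluorescence reading.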

[10] = target: Vitamin D3 receptor (Homo sapiens) (UniProt P11473); assay: qHTS assay to identify small molecule antagonists of the vitamin D receptor (VDR) signaling pathway (AID 743223; active = well fitted inhibition curve with a large enough effect in the signal ratio in the repeat runs, not every such curve was filed as active; the % refers to the signal ratio)
Outline: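 Beta-lactamase reporter read-out: FRET substrate fluorescence after 2 h at room temperature, following 16 h exposure of VDR-bla cells to test compound plus 3 nM (final) 1alpha,25-dihydroxyvitamin D3 agonist at 37C.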

Measured: outcome

Peroxisome proliferator-activated receptor delta (Homo sapiens), sequence (Q03181 whole entry, looked up): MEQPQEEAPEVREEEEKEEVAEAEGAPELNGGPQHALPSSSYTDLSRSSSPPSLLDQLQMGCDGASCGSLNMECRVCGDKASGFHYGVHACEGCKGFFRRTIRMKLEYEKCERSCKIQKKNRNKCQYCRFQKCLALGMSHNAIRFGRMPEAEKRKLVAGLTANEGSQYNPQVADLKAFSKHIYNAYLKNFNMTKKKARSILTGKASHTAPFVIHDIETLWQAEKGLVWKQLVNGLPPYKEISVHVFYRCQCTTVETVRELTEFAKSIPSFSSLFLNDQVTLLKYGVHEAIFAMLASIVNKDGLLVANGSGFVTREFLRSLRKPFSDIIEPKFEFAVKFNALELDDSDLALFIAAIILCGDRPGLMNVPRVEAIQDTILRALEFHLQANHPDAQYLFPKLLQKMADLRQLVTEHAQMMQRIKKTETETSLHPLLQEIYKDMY
Bile acid receptor (Homo sapiens), sequence (Q96RI1 whole entry, looked up): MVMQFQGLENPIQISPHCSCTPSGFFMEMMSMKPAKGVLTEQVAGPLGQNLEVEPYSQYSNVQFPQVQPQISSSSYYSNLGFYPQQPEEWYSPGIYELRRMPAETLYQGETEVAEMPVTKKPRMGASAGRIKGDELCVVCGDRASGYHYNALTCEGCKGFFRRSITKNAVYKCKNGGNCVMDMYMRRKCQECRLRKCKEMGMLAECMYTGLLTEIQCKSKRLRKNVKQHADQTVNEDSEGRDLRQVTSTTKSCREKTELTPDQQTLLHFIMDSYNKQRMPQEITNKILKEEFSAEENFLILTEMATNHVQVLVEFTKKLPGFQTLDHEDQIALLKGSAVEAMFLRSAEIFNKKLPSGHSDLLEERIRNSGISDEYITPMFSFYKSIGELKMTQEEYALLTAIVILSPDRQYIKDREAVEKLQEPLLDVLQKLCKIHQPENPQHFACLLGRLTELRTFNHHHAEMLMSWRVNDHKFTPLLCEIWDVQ
Vitamin D3 receptor (Homo sapiens), sequence (P11473 whole entry, looked up): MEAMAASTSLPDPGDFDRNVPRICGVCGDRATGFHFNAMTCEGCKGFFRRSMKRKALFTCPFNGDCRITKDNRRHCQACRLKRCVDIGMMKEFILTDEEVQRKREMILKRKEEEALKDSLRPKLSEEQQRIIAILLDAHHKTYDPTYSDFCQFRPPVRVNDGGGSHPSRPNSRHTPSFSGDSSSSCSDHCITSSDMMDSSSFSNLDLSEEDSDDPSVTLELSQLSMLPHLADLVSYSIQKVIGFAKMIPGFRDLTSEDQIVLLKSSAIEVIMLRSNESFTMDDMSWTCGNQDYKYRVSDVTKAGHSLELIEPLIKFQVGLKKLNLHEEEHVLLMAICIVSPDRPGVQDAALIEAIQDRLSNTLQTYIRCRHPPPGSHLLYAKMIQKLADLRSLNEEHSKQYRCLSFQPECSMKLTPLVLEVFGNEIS

CC(=O)CCC1=C(C)CCCC1(C)C
inactive: [1] | [2] | [3] | [4] | [5]

CCN1CCCC1CN (configuration not stated)
inactive: [1] | [2] | [3] | [5]

O=Cc1cc2ccccc2o1
inactive: [1] | [2] | [3] | [4] | [5] | [6]

C=CC/C=C/C
not listed: [3] | [5] | [10]
inactive: all other assays above

CCCCCc1cccc(=O)o1
not listed: [7] | [8] | [10]
inactive: all other assays above

C=Cc1ccc(C(C)(C)C)cc1
not listed: [3] | [5] | [10]
inactive: all other assays above

CC(C)c1ccc(C=O)cc1
inactive: [1] | [2] | [3] | [4] | [5] | [6]

CC(=O)N[C@@H](CO)C(=O)N[C@@H](CC(=O)O)C(=O)N[C@@H](CCCCN)C(=O)N1CCC[C@H]1C(=O)O (Ac-SDKP-OH)
not listed: [7] | [8]
inactive: all other assays above

NCCOCCN
inactive: [1] | [2] | [3] | [8] | [5] | [6]

CCCSSCCC
not listed: [4] | [7] | [9]
inactive: all other assays above

CC(C)C[C@@H]1[C@H](c2ccccc2)OC(=O)N1CCCN1CCCCCC1
inactive: [1] | [2] | [3] | [4] | [6]

CC(C)Nc1ccccc1
not listed: [4] | [7] | [9]
inactive: all other assays above

CC(C)=CCC/C(C)=C/COC=O
inactive: [1] | [2] | [3] | [8] | [6]

COC(=O)CCCCC(=O)O
inactive: [1] | [2] | [3] | [4] | [6]

C/C=C(\C)C(=O)OCCc1ccccc1
inactive: [1] | [2] | [3] | [9] | [4] | [6]

CC1=C(O)C(=O)C(C)O1 (configuration not stated)
inactive: [1] | [2] | [3] | [9] | [6]

O=[N+]([O-])c1c(Cl)cc(Cl)cc1Cl
not listed: [7] | [8] | [9]
inactive: all other assays above

OCCN1CCOCC1
inactive: [1] | [2] | [3] | [4] | [6]

CC1(C)O[C@H]2CC(=O)OC[C@]23[C@H]2CC[C@@]4(C)[C@H](c5ccoc5)OC(=O)[C@H]5O[C@]54[C@]2(C)C(=O)C[C@@H]13
not listed: [4] | [7] | [9]
inactive: all other assays above

CCCCCC(C)O (configuration not stated)
not listed: [4] | [7] | [9]
inactive: all other assays above

Cc1ccc(C(C)NC(=O)[C@@H](NC(=O)OC(C)C)C(C)C)cc1 (some centres not stated)
not listed: [3] | [5] | [10]
inactive: all other assays above

C[C@]12CCC(=O)C=C1CC[C@H]1[C@@H]3CC[C@](O)(C(=O)CO)[C@@]3(C)C[C@H](O)[C@@]12F
not listed: [6] | [7] | [8]
inactive: all other assays above

CC(=O)OC1CCCCC1C(C)(C)C (configuration not stated)
not listed: [7] | [8] | [9]
inactive: all other assays above

Cc1c(NC(=O)c2cccnc2)c(=O)n(-c2ccccc2)n1C
not listed: [7] | [8] | [10]
inactive: all other assays above

COc1ccc2c(c1)c1c3n2CCN(C)C3=NCC1
inactive: [1] | [2] | [4] | [5] | [6]

CCCCCCCCCOC(=O)c1ccccc1C(=O)OCCCCCCCCC
not listed: [2] | [10]
inactive: all other assays above

O=C[O][Al]([O]C=O)[O]C=O
not listed: [2] | [7] | [10]
inactive: all other assays above

CC(C)Cn1cnc2c1c(=O)n(C)c(=O)n2C
not listed: [2] | [4] | [8]
inactive: all other assays above

COC(=O)c1ccccc1C(=O)O
inactive: [1] | [3] | [8] | [4] | [5]

O=C(O)[C@H](O)c1ccccc1
not listed: [2] | [6] | [10]
inactive: all other assays above

CO[Si](CCCn1c(=O)n(CCC[Si](OC)(OC)OC)c(=O)n(CCC[Si](OC)(OC)OC)c1=O)(OC)OC
not listed: [2] | [7] | [9]
inactive: all other assays above

CCOc1ccccc1OCC1CNCCO1 (configuration not stated)
inactive: [1] | [2] | [8] | [4] | [5] | [6]

[O]=[Mo](=[O])=[O]
inactive: [1] | [2] | [4] | [5] | [6]
